From PubChem BioAssay AID651681 (Broad Institute, 2012)
Active and inactive are the calls of the source.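 How the source made its calls: active means compound with fitted CDK2 half-maximal potency at or below twice its top tested dose; inconclusive means flat curve near 30 to 70% inhibition, or poor fit; inactive means the rest.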

molecular target: Cyclin-dependent kinase 2 (Homo sapiens) + Cyclin-A2 (Homo sapiens) (UniProt P20248+P24941); assay: CDK2/cyclin A inhibitors, off-target check, dose response, selectivity assay for Dyrk1A inhibitor project, biochemical, dry powder, set 3 (AID 651681); conditions: CDK2/cyclin A ADP-Glo luminescence, histone H1 peptide; series mostly up to 10 µM
Sequence (P20248 whole entry, looked up, one chain of several): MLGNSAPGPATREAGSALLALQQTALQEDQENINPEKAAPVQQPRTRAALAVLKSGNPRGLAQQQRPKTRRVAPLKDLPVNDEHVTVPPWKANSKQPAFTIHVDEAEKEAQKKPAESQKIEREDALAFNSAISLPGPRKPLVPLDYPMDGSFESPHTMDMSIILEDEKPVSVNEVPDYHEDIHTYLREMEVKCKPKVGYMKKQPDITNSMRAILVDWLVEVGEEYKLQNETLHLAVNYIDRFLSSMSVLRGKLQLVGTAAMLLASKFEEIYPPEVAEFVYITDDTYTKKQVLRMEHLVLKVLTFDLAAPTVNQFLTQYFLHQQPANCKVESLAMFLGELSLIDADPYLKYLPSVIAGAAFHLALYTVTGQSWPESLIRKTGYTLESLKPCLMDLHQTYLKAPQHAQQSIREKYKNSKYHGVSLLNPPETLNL

outcome, inactive:
CN(CC(=O)Nc1nc2ccccc2s1)S(=O)(=O)c1ccccc1, CN(CC(=O)Nc1nc2ccc(Cl)cc2s1)S(=O)(=O)c1ccc(C#N)cc1, COc1ccc(C2=Nn3c(nnc3-c3cccnc3)SC2)cc1, CN(CC(=O)Nc1nc2ccc(Cl)cc2s1)S(=O)(=O)c1ccc(Cl)cc1, COc1ccc2nc(NC(=O)C3CCCN(S(=O)(=O)c4cccc5nsnc45)C3)sc2c1 (configuration not stated), COc1ccc(OC)c(CNC(=O)c2sc3ccccc3c2Cl)c1, COc1ccc2c(Cl)c(C(=O)NC(C)C)sc2c1, COc1ccc2c(Cl)c(C(N)=O)sc2c1, COc1ccc(OC)c(C2=Nn3c(nnc3-c3ccccn3)SC2)c1, COc1ccc(OC)c(C2=Nn3c(nnc3-c3ccccc3)SC2)c1, Cc1ccc(S(=O)(=O)N(C)CC(=O)Nc2nc3ccccc3s2)cc1, Clc1ccc(CSc2nc(Nc3ccc4c(c3)OCO4)c3ccccc3n2)cc1, COc1ccc(C2=Nn3c(nnc3-c3cccnc3)SC2)cc1OC, CCCCN(c1nc2ccccc2s1)S(=O)(=O)c1ccc(Cl)cc1, COc1cccc(C2=Nn3c(nnc3-c3ccccc3)SC2)c1, CCOc1ccc2nc(NC(=O)COc3ccc(Cl)c(OC)c3)sc2c1, Cc1csc(NC(=O)C2CCCN(S(=O)(=O)c3cccc4nonc34)C2)n1 (configuration not stated), COc1ccc(S(=O)(=O)N2CCCC(C(=O)Nc3nc4ccccc4s3)C2)cc1 (configuration not stated), COc1ccc2nc(NC(=O)CN(C)S(=O)(=O)c3ccc(F)cc3)sc2c1, COc1ccc(NC(=O)C2CCCN(S(=O)(=O)c3cccc4nonc34)C2)cc1 (configuration not stated), O=C(NCc1ccccc1)c1sc2ccccc2c1Cl, COc1ccc2nc(NC(=O)C3CCN(S(=O)(=O)c4cccnc4)CC3)sc2c1
